MCF10A rereplic: induces DNA re-replication in MCF 10a normal breast cells; AID 624296; MCF 10A DNA re-replication, Hoechst nuclear intensity, 48 h; 350,000 compounds, 2.9% hits; Potency, µM (highest dose often 46.1 µM), inactives show at the highest dose activity, positive = re-replication, hits mostly activators; further: % of control where 0% means no effect; nearly all actives have a fitted effect of over 50% in size
SW480 rereplic: inducers of DNA re-replication in SW480 colon cancer cells; 340,000 compounds, 1.8% hits; AID 624297; Potency, µM (highest dose often 46.1 µM), inactives show top-dose re-replication activation, actives largely listed as activators; SW480 DNA re-replication, Hoechst DNA content imaging, 48 h; further: % of control where 0% means no effect; nearly all actives have a fitted effect of over 55% in size
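Compounds, transferred as 23 nL by pin tool, were incubated with cells for 48 hr; DNA content per nucleus was then quantified by Hoechst staining and fluorescence plate imaging.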
RORgamma inh: blocks mouse ROR gamma transcriptional activity. P51450. Drosophila S2 Gal4-RORgamma UAS-luciferase reporter, 20 h. Potency, µM (titrated, usually from 53.6 µM), inactives show at the highest dose activity change, negative = inhibition, actives largely listed as inhibitors. 310,000 compounds, 5.4% hits. AID 2551; further: on the % scale 0 is the no-effect control and ±100 the full control effect; nearly all actives have a fitted effect of over 60% in size
Target sequence (P51450 whole entry, looked up, the tested form may be a part): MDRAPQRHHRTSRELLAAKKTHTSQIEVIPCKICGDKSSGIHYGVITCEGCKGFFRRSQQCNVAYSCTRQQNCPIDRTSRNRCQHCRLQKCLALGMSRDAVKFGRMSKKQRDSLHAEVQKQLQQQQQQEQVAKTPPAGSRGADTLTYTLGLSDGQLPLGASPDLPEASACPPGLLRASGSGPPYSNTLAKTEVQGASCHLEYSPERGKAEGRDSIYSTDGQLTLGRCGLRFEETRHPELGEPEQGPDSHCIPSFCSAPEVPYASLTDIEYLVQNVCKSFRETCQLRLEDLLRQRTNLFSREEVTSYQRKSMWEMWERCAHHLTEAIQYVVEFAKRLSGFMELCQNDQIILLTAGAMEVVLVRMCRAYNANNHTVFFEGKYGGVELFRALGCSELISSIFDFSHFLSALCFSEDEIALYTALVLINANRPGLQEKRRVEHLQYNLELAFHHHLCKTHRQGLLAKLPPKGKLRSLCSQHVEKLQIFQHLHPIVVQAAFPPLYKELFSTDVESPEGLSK
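Using a luciferase readout, inhibitors were identified by reduced reporter activity in Drosophila cells coexpressing a copper-inducible Gal4–ROR gamma fusion and UAS-driven Photinus luciferase, incubated 20 hr after 700 uM copper sulfate.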
KB-3-1 cytotox: kills parental KB-3-1 adenocarcinoma cells | KB-3-1 viability, CellTiter-Glo ATP luminescence, 72 h | Potency, µM (doses to about 46.1 µM), hits mostly cytotoxic | 400,000 compounds, 1.4% hits | AID 1347075; further: on the % scale 0 is the no-effect control and ±100 the full control effect; nearly all actives have a fitted effect of over 60% in size
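Cytotoxicity measured as CellTiter-Glo luminescence after 72 h at 37 C. Compound titrations were pinned onto drug-naive KB-3-1 parental adenocarcinoma cells grown in DMEM with 10% FBS, and normalized data fitted to concentration-response curves.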
KB-V1 MDR tox: KB-V1 MDR subline cytotoxicity; 400,000 compounds, 3.4% hits; Potency, µM (series often up to 46.1 µM), actives largely listed as cytotoxic; KB-V1 MDR cells viability, CellTiter-Glo, 72 h; AID 1347076; further: on the % scale 0 is the no-effect control and ±100 the full control effect; nearly all actives have a fitted effect of over 60% in size
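Drug-selected KB-V1 cells, grown in DMEM lacking phenol red with 10% FBS, receive compound titrations; after three days at 37 degrees C, surviving cell ATP is quantified by CellTiter-Glo luminescence and responses normalized and curve-fitted.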
VP16 counter: Gal4-VP16 reporter inhibition counter-screen; Drosophila S2 Gal4-VP16 UAS-luciferase, luminescence, 20 h; Potency, µM (highest dose often 53.6 µM), for the others: at the top dose activity, negative = inhibition, actives largely listed as inhibitors; 310,000 compounds, 3.5% hits; AID 2546;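 further: Gal4-VP16 expression switched on by copper sulfate through the metallothionein promoter; on the % scale 0 is the no-effect control and ±100 the full control effect; nearly all actives have a fitted effect of over 50% in size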
Numbers without * were called inactive; i = inactive; ? = inconclusive; · = no result given; ! = not active in a repeat; [ ] = another dose, or the depositor's remark. Hits are enriched below; roughly 10% of the tested compounds scored in any of these assays. The call rests on the fitted dose curve; in most records, active means well fitted curve in the direction sought with a large enough effect; inconclusive means small, poorly fitted or top-dose-only effect, or another doubt; inactive means no such curve, though single readings can be large; an effect the other way counts as inactive or inconclusive. Potency means the concentration at half of the fitted maximal effect.

SMILES | MCF10A rereplic | SW480 rereplic | RORgamma inh | KB-3-1 cytotox | KB-V1 MDR tox | VP16 counter
COc1ccc(C)cc1-n1nnc(-c2nc(-c3ccccc3Cl)no2)c1N | · | · | · | i | i | ·
O=C(NC1CCCC1)c1cnn2c1NC(=C1CC1)C=C2C(F)F | · | · | · | ? | i | ·
Cc1cc(-c2cccs2)c2c(N)c(C(=O)c3ccc4c(c3)OCO4)sc2n1 | 15µM* | 1.3µM* | -20% | ? | 6.5µM* | 1%
Cc1c(C(=O)OCC(C)C)[nH]c2c1C(=O)CC(c1ccco1)C2 (centres undefined) | 18µM* | 0.52µM* | ? | i | ? | 1%
Cc1scc(-c2n[nH]c(=S)n2Cc2ccccc2)c1C | -4% | -6% | 2.2µM* | i | i | 11µM*
Cc1ccc(CN2CC(C(=O)Nc3cc(C)ccn3)CC2=O)cc1 (centres undefined) | 16% | 29µM* | · | i | ? | ·
CCCc1cc(=O)[nH]c(Nc2cc(C)cc(C)c2)n1 | · | · | · | i | ? | ·
CCOc1cc(S(=O)(=O)NCCCn2ccnc2)ccc1Cl | -1% | 8% | 24%[1.91 µM] | i | i | -8%
COC(=O)[C@H](CC(C)C)N(Cc1ccccc1)S(=O)(=O)N(Cc1ccc(OC)cc1)[C@@H](CC(C)C)C(=O)OC | 11% | -2% | · | ? | 18µM*! | ·
FC(F)(F)c1ccc(-c2nc3ccccc3s2)cc1 | · | · | · | i | i | ·
CN(C)C(=O)c1ccc(-c2ccc3ncnc(N4CCNCC4)c3c2)cc1 | · | · | -12% | · | · | 7%
COc1ccc(CCNC(=O)c2cc3c(=O)n4ccccc4nc3n(CC3CCCO3)c2=N)cc1OC (centres undefined) | -35% | -5% | 7% | i | i | 1%
CCOC(=O)N=Nc1c2ccccc2c2nc3no[nH]c3nc12 | ? | ? | 0.35µM* | 1.5µM* | 2.9µM* | 4µM*
COc1ccc(CCNC(=O)CSCc2nc(-c3ccc(OC)c(OC)c3)oc2C)cc1OC | · | · | · | i | i | ·
C=C(C)C(=O)/C=C/c1ccc(Br)cc1 | · | · | 38% | · | · | -16%
Oc1cc(OCc2ccccc2)ccc1-c1[nH]ncc1-c1ccccc1 | 23µM* | 1% | 10µM* | i | i | ?
COc1cccc(CN2CCc3nc(Nc4ccc5c(c4)OCCO5)ncc3C2)c1OC | · | · | · | i | i | ·
CC1CCN(c2nc3c(S(=O)(=O)c4cccc(Cl)c4)nnn3c3ccsc23)CC1 | · | · | · | i | i | ·
CCN(CC)C(=O)c1ccc2c(c1)N(Cc1ccc(C(F)(F)F)cc1)C(=O)c1ccccc1S2 | · | · | · | i | i | ·
CCOC(=O)c1cnc(-n2nc(C)cc2C)nc1N(C)C | 0% | -5% | 1.1µM* | i | i | 4.5µM*
CSc1cccc(NC(=O)CC(c2cccs2)N2Cc3ccccc3C2=O)c1 (centres undefined) | · | · | · | i | i | ·
CCCN(Cc1cccs1)C(=O)Nc1cc(Cl)ccc1C | · | · | · | i | i | ·
COC(=O)c1ccc(-c2noc(CN3CCCCC3c3nccn3C)n2)cc1 (centres undefined) | 4% | -115% | 13µM* | i | i | -12%
O=C(NCc1ccco1)c1cccnc1-c1nc2ccccc2s1 | 3% | -2% | -44% | i | 13µM* | ?
Cc1ccc(S(=O)(=O)N2CCC(C(=O)N/N=C/c3ccccc3[N+](=O)[O-])CC2)cc1 | -3% | ? | ? | i | 13µM* | 11%
SMILES | MCF10A rereplic | SW480 rereplic | RORgamma inh | KB-3-1 cytotox | KB-V1 MDR tox | VP16 counter
COc1cccc(/C=N/NC(=O)c2cc3c(OC)c(OC)ccc3[nH]2)c1OC | ? | 23µM* | 27% | 9.2µM* | i | 0%
COc1ccc(S(=O)(=O)N2CCOCC2)cc1NC(=O)COC(=O)c1[nH]c(C)c(C(C)=O)c1C | 12% | 6% | · | i | i | ·
O=C(Nc1ccncc1Cl)c1ccncc1 | 0% | -2% | -5% | i | i | -6%
CC(C)(C)c1ccc(C(=O)N2CCC2(C)C(=O)NCc2ccc3c(c2)OCO3)cc1 (centres undefined) | · | · | · | i | i | ·
CN1CCO/C1=C(\C(Cl)=C(Cl)Cl)[N+](=O)[O-] | -33% | 6% | 13% | i | i | 1%
O=c1oc(C2(O)CCCCC2)cc2ccccc12 | 3% | -2% | · | i | i | ·
COc1ccc(-n2nnc3c(=O)n(CC(=O)N4CCCc5ccccc54)cnc32)cc1 | 3% | -11% | -28% | i | i | -12%
Oc1ccccc1-c1nnc(-c2ccc(C(F)(F)F)cc2)o1 | ? | 0% | 3.5µM* | i | ? | 6.3µM*
COc1ccc(/C(C)=N/Nc2nc3ccccc3nc2C)cc1 | 15µM* | 18µM* | 2.5µM* | 15µM* | i | 13µM*
COc1ccc(C(=O)C2CCN(C(=O)c3ccco3)CC2)cc1 | 3% | 1% | ? | i | 23µM* | 17%
C[C@]12C[C@@](C)(C=C1/C=C/c1ccc(C(F)(F)F)cc1)C(=O)C[C@H]2c1ccc(C(F)(F)F)cc1 | · | · | 0% | · | · | 0%
CC(C)(C)NC(=S)NC1CC1 | 0% | -4% | 13µM* | i | i | ?
C/C(=N/Nc1nc(-c2ccccc2)cc(-c2ccccc2)n1)c1ccc(N)cc1 | · | · | 10µM* | · | · | ?
CCCC(=O)N1CCN(c2ccc([N+](=O)[O-])cc2Cl)CC1 | -4% | -3% | ? | i | i | -7%
CC(C)(C)OC(=O)[C@H](Cc1ccccc1)NC(=O)c1[nH]cnc1C(=O)Nc1ccc(Cl)cc1 | ? | ? | 4µM* | ? | ? | 8.9µM*
CCCCn1c(-c2csc3c2CCC(C)C3)n[nH]c1=S (centres undefined) | 21% | 15% | 0.79µM* | 21µM* | 15µM* | 2.5µM*
COc1cccc(N2CCN(C(=S)Nc3ccccc3OC)CC2)c1 | 1% | 1% | -15% | i | i | 6%
O=C(CN1CCOCC1)Nc1ccc(Oc2ccccc2)cc1 | ? | -4% | 3% | i | i | 13%
Cc1cc(/C=C2/SC(=S)N(c3ccc([N+](=O)[O-])cc3)C2=O)c(C)n1-c1cccnc1 | 4% | -697% | 3.2µM* | ? | i | 0.89µM*

Screens from PubChem BioAssay.
